# Test results: PubChem BioAssay AID1851 (National Center for Advancing Translational Sciences (NCATS), 2009)
# Screen size: about 16,000 compounds; about 5,100 (32%) were called active. Not shown: some 25% with an inconclusive outcome. Some of the results follow. A number with no mark means an inactive call. Calls come from the whole dose curve; as a rule, active = well fitted curve in the direction sought with a large enough effect; inconclusive = small, poorly fitted or top-dose-only effect, or effect the other way; inactive = no such curve, though single readings can be large or run the other way.
# Target: Cytochrome P450 3A4 (Homo sapiens) (UniProt P08684)
# Experiment: Cytochrome panel assay with activity outcomes
# Settings: recombinant CYP, pro-luciferin dealkylation, luminescence, p450-cyp3a4; series mostly up to 57.1 µM
# % is set by controls: 0 for no effect and ±100 for the full control effect.
# Sequence of Cytochrome P450 3A4 (Homo sapiens) (P08684 whole entry, looked up): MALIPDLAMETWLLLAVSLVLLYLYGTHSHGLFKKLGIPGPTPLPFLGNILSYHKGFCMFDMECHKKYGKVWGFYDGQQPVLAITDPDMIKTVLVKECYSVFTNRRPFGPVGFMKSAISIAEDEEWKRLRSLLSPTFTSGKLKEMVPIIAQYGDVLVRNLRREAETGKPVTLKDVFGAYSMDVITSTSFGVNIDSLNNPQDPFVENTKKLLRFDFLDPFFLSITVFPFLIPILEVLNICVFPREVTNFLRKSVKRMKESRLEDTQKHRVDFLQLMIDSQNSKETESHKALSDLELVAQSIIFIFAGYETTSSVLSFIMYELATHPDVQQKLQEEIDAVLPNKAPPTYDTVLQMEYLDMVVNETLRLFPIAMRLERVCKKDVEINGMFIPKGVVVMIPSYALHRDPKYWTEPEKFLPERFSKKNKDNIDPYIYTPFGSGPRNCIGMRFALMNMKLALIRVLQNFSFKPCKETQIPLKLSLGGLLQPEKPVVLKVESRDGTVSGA
SMILES,AC50,"activity, negative = inhibition"
CCOc1ccc(NC2=NCC(=O)N2Cc2cccs2)cc1,17.8 µM (active),–
CCOC(=O)N1CCN(Cc2nc3c(c(=O)[nH]c(=O)n3C)n2Cc2ccccc2C)CC1,3.98 µM (active),–
CCOC(=O)C[n+]1c(C)sc2ccc(OC)cc21,3.55 µM (active),–
COc1ccc(C(=O)c2c[nH]c(C(=O)NCc3cccs3)c2)cc1,inactive,–
COC(=O)[C@H]1C[C@@H]1[C@H](NC(=O)Oc1ccc(F)cc1)c1ccccc1,15.8 µM (active),–
Cn1c(=O)n2n(c1=O)[C@H]1[C@H](O)[C@H]3O[C@@H]3/C(=N/OCc3ccccc3)[C@@H]1CC2,–,-26.2% [at 11.4 µM]
Cc1oc(-c2ccccc2Cl)nc1CSCC(=O)NC1CC1,4.47 µM (active),–
O=C(Nc1ccccc1)N1CCCC2(CCN(C(=O)c3csnn3)CC2)C1,15.8 µM (active),–
C[N+]1(C)C[C@@H](O)C[C@@H]1C(=O)[O-],inactive,–
Nc1nc2ncc(CNc3ccc(C(=O)N[C@@H](CCC(=O)O)C(=O)O)cc3)nc2c(=O)[nH]1,–,-24.6% [at 25.6 µM]
CCCCCCC(C)n1cc(C(C)=O)c(=O)[nH]c1=O (stereo not given),–,12.8% [at 2.29 µM]
C/C(N)=C(/C#N)C(=O)CSc1nnc(COc2cc(C)ccc2C)o1,3.55 µM (active),–
COc1ccc2c(c1)c(CC(=O)OCC(=O)O)c(C)n2C(=O)c1ccc(Cl)cc1,inactive,–
CCN(CC)c1ccc(/C=N/Nc2nc(C)cc(=O)[nH]2)cc1,14.1 µM (active),–
COc1ccc(-n2c(=O)[nH]cc(C(=O)Nc3ccc4c(c3)OCCO4)c2=O)cc1,14.1 µM (active),–
Cc1noc(C)c1-c1nccc(NC2CC2)n1,2.51 µM (active),–
CCNC(=S)NNC(=O)c1cc(C)on1,inactive,–
COc1ccc(CCNC(=O)c2ccc3c(=O)n(Cc4ccco4)c(=S)[nH]c3c2)cc1OC,0.631 µM (active),–
CSc1ccc(NC(=O)NCCN2CCc3ccccc3C2)cc1,inactive,–
CCc1cc2c(NCCO)ncnc2s1,inactive,–
COC(=O)[C@H]1C[C@@H]1[C@H](NC(=O)c1cccnc1)c1ccccc1,5.01 µM (active),–
COCCn1c(=O)c(-c2cc(F)cc(F)c2)nc2cnc(Oc3ccc(OC)cc3)nc21,3.16 µM (active),–
NC(Cc1ccccc1)=NCC(=O)O,–,-0.223% [at 11.4 µM]

SMILES,AC50,"activity, negative = inhibition"
CCC(=O)N1CCc2cc(S(=O)(=O)NC(C(=O)NCc3ccc(F)cc3)C(C)C)ccc21 (stereo not given),7.08 µM (active),–
OCCSCc1cc(Cl)cc(Cl)c1O,–,-27.9% [at 11.4 µM]
COc1ccccc1C(c1nnnn1C(C)(C)C)N1CCN(Cc2ccncc2)CC1 (stereo not given),3.16 µM (active),–
Cc1ccc(C)c(-c2cc(C(=O)Nc3sc(C)c(C)c3C(N)=O)c3ccccc3n2)c1,2.82 µM (active),–
CC(C)(C)c1cc(Br)c(O)c(CN(Cc2cc(C(C)(C)C)cc(Br)c2O)C2CCCCC2)c1,–,-3.9% [at 11.4 µM]
COc1ccc(S(=O)(=O)N2CCc3ccccc3C2)cc1OC,15.8 µM (active),–
C=C(C)COc1ccc(-c2n[nH]c(C)c2-c2ccc(OC)cc2)c(O)c1,10 µM (active),–
CO[C@]1(C2=NCCN2)COc2ccccc2O1,inactive,–
O=C(Nc1ccccc1Cl)c1ccn[nH]1,inactive,–
COc1ccc(N(C(=O)COc2ccccc2OC)S(=O)(=O)c2ccc(C)cc2)cc1,25.1 µM (active),–
COc1ccc(C(=O)COC(=O)c2ccc(NC(=O)c3ccccc3)cc2)cc1,inactive,–
COc1cccc([C@@H]2Oc3ccc(OC)cc3C(=O)[C@H]2O)c1,3.98 µM (active),–
Cc1sc2ccccc2[n+]1CCC(C)S(=O)(=O)[O-] (stereo not given),inactive,–
Nc1nc(SCC(=O)O)[nH]c(=O)c1N,–,-4.46% [at 11.4 µM]
CO[C@@H]1COC(=O)[C@@H](CCSC)NC(=O)C/C=C\[C@@H](C)COC(=O)[C@H](C)NC(=O)C/C=C\[C@H]1C,–,-17.8% [at 11.4 µM]
COc1ccc(S(=O)(=O)Nc2ccc(S(=O)(=O)N3CCCCC3)cc2)cc1C,–,-19.1% [at 2.29 µM]
CN(C)CC[C@H](c1ccc(Br)cc1)c1ccccn1,inactive,–
CCCCCCN(CCCCCC)C(=O)Cc1c(-c2ccc(Cl)cc2)[nH]c2ccc(Cl)cc12,12.6 µM (active),–
Cc1ccc(C)c(OCCCC(C)(C)C(=O)O)c1,inactive,–
COc1ccc(-c2nc3c([nH]2)c(=O)n(C)c(=O)n3C)c(OC)c1,1.58 µM (active),–
CN(C)C(=O)c1ccc(-c2cncnc2NCCc2cnc[nH]2)cc1,6.31 µM (active),–
c1ccc2sc(SCCSc3nc4ccccc4s3)nc2c1,–,14.9% [at 11.4 µM]
COc1cc2c(c(O)c1OC)C(=O)C(OC)CCC2 (stereo not given),inactive,–

SMILES,AC50,"activity, negative = inhibition"
CC(=O)N1N=C(c2cccc([N+](=O)[O-])c2)OC1c1ccc(Cl)cc1Cl (stereo not given),–,11.9% [at 2.29 µM]
Cc1nn(Cc2c(F)c(F)c(F)c(F)c2F)c(C)c1NC(=O)c1cccc(COc2ccc(Cl)cc2)c1,–,-20.6% [at 2.29 µM]
COc1ccc(NC(=O)OC(C)C)cc1,–,-9.73% [at 2.29 µM]
COc1ccc(-n2c(=O)c(CCc3ccccc3)nc3cnc(N4CCOCC4)nc32)cc1,12.6 µM (active),–
Cc1ccnc2nc(C(=O)OCC(=O)Nc3ccc4c(c3)OC(F)(F)O4)nn12,inactive,–
N[C@@H](C(=O)O)c1ccc(O)c(C(=O)O)c1,inactive,–
O=C(Nc1cccnc1)c1ccc2snnc2c1,11.2 µM (active),–
O=S(=O)(Nc1ccc2oc(-c3ccccc3)nc2c1)c1ccccc1,–,-16% [at 2.29 µM]
CCc1nnc(NC(=O)CSc2nc(C3CCCCC3)nc3ccccc23)s1,2.51 µM (active),–
COCCNc1nc(SCc2ccccc2)nc2sc3c(c12)CCC3,12.6 µM (active),–
CC(=O)Nc1cccc(NC(=O)C2CCCN2C(=O)Nc2ccccc2C)c1 (stereo not given),–,0.0054% [at 11.4 µM]
CN1CCCC[C@@H]1CCN1c2ccccc2Sc2ccc(S(C)=O)cc21 (stereo not given in full),inactive,–
c1ccc(Nc2ncnc3ccc(-c4cccnc4)cc23)cc1,2.51 µM (active),–
CCCCN(C)CCCNC(=O)c1ccc(N2CCCC2=O)cc1,inactive,–
O=C(/C=C/c1ccc2ccccc2c1)c1ccoc1,inactive,–
CCOc1ccc(C(=O)NC(=S)N(Cc2ccccc2)Cc2ccccc2)cc1,10 µM (active),–
CC1CCN(CC(=O)Nc2cccc([N+](=O)[O-])c2)CC1,inactive,–
CCC/C=C(\CCC)C(NS(=O)(=O)c1ccc(-c2ccccc2)cc1)c1ccc(C(=O)OC)cc1 (stereo not given),inactive,–
O=C(O)Cc1nn(Cc2ccc(Br)cc2F)c(=O)c2ccccc12,inactive,–
c1ccc(C[n+]2cccc(-c3cc4ccccc4[nH]3)c2)cc1,–,-7.36% [at 11.4 µM]
CCc1cc(C(c2ccccc2OC)N2CCOCC2)c(NC(=O)c2ccccc2)s1 (stereo not given),4.47 µM (active),–
CC(=O)OC[C@@H]1O[C@@H](O/N=C2/C[C@@H](O)[C@@H](O)[C@@H]3[C@@H]4C(=O)N(Cc5ccccc5)C(=O)[C@H]4CC[C@H]23)[C@H](OC(C)=O)[C@H](OC(C)=O)[C@@H]1OC(C)=O,–,-25% [at 11.4 µM]
COc1ccc(COC(=O)N/N=C2/C[C@@H](O)[C@@H](O)[C@@H]3[C@@H]4C(=O)N(C(C)(C)C)C(=O)[C@H]4CC[C@@H]23)cc1,–,-13.5% [at 11.4 µM]

SMILES,AC50,"activity, negative = inhibition"
CCOc1ccc(NC(=S)N(Cc2ccc(N(C)C)cc2)Cc2ccco2)cc1,7.08 µM (active),–
C/C(=N\NC(=O)c1[nH]c2c([N+](=O)[O-])cc(C)cc2c1-c1ccccc1)c1cccnc1,1.12 µM (active),–
CC1(C)CC(=O)C(CCCN2C(=O)c3ccccc3C2=O)C(=O)C1,inactive,–
c1ccc(CNc2ncnc3ccc(-c4ccc5c(c4)OCO5)cc23)cc1,2 µM (active),–
COc1cccc(NC(=O)COC(=O)c2nc3nccc(C)n3n2)c1,inactive,–
CCCCCCCCCCCCCCCCCC(=O)O[C@H](CC(=O)O)C[N+](C)(C)C,inactive,–
c1ccc2c(c1)nnn2CN1CCOCC1,–,-7.23% [at 11.4 µM]
Cc1cc(NC(=O)c2ccc(S(=O)(=O)N(C)C)cc2)n(-c2ccccn2)n1,inactive,–
CC1Cc2ccccc2N1C(=O)CN1C(=O)COc2ccccc21 (stereo not given),–,-6.97% [at 2.29 µM]
CCOc1cc(/C=N/NC(=O)CN2CCCCC2)ccc1OCc1ccccc1,–,-6.35% [at 2.29 µM]
Cc1cccc(C)c1NC(=O)CSc1nc(C)c(CC(=O)c2ccc(Br)cc2)c(C)c1C#N,5.01 µM (active),–
CCCC(=O)NCCc1c2n(c3ccc(OC)cc13)Cc1ccccc1-2,2.51 µM (active),–
COC(=O)N1CCC2(CC1)CN(C(=O)Nc1ccc(OC)cc1)C2,inactive,–
Cn1cc(-c2nc3cncnc3n(CCN)c2=O)c2ccccc21,12.6 µM (active),–
CCOC(=O)C1(S(=O)(=O)c2ccc(Cl)cc2)CCN(Cc2ccc(Cl)cc2)CC1,7.08 µM (active),–
CCOc1c2ccc(C(=O)NCc3ccc4c(c3)OCO4)cc2nn1CC,–,14.3% [at 2.29 µM]
CN=C1S/C(=C\c2ccc(Sc3ccc(Cl)cc3)o2)C(=O)N1C,inactive,–
O=C1Nc2ccc([N+](=O)[O-])cc2C1(O)N1CCCCCC1 (stereo not given),3.55 µM (active),–
CCN(CC)C(=O)C1=C(C)NC(=S)NC1c1cn(-c2ccccc2)nc1-c1ccc(Cl)cc1 (stereo not given),7.08 µM (active),–
CCOC(=O)N1CCN(C(=O)CNCc2cccs2)CC1,inactive,–
CCN(C(=O)COc1cc(=O)n(C)c2ccccc12)c1cccc(Cl)c1,3.55 µM (active),–
